Source: PubChem BioAssay (National Center for Advancing Translational Sciences (NCATS))
Pf growth 48h – P. falciparum growth inhibition at 48 hours (one generation); P. falciparum luciferase growth in erythrocytes, 48 h; 310,000 tested, 5.9% active; AID 504832; Potency, µM (series often up to 28.7 µM), for the others: at the top dose activity change, negative = inhibition, hits mostly inhibitors; further: potency means the concentration at half of the fitted maximal effect; on the % scale 0 is the no-effect control and ±100 the full control effect
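Erythrocytes infected with P. falciparum carrying an integrated firefly luciferase reporter (2% hematocrit, 0.1% parasitemia final) were exposed to compounds in RPMI 1640 with 0.5% Albumax at 37 C, 5% CO2. Growth inhibition was scored as reduced luminescence.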
Pf growth 96h – P. falciparum growth inhibition at 96 hour, primary screen for plastid delayed-death inhibitors; 320,000 tested, 6.9% active; P. falciparum luciferase reporter growth, 96 h; Potency, µM (top dose mostly 28.7 µM), inactives show at the top dose activity change, negative = inhibition, most hits filed as inhibitors; further: potency means the concentration at half of the fitted maximal effect; on the % scale 0 is the no-effect control and ±100 the full control effect
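Cell-based qHTS: luciferase-tagged P. falciparum in erythrocytes (2% hematocrit, 0.05% parasitemia final) incubated with compounds for 96 hours, 37 C, 5% CO2; luciferase detection reagent then added and luminescence measured.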
Shiga toxin inh – Shiga toxin inhibition; AID 2315; Vero cells, Shiga toxin protein synthesis inhibition reporter; inhibition, % at 38.7 µM; 290,000 tested, 9.2% active; in the data active means inhibition mostly above about 28%, no sharp cut-off; inactive means mostly below about 43%; further: 0% is about no effect
CHX counter – counter-screen for Shiga toxin inhibitors: cycloheximide protein synthesis inhibition; cell reporter, cycloheximide protein synthesis inhibition counterscreen; max response, %; 300,000 tested, 12% active; AID 2314; in the data active means max response mostly above about 13%, no sharp cut-off; inactive means mostly below about 14%; further: read at 38.3 µM for the half of the compounds with a filed dose; 0% is about no effect
Active calls of the source: *. Sampled rows, rich in hits. Any-hit rate of the full collection: about 21%. Unless noted, the call rests on the fitted dose curve; in most records, active means well fitted inhibition curve with a large enough effect; inconclusive means small, poorly fitted or top-dose-only effect, or another doubt; inactive means no such curve, though single readings can be large or run the other way.

Results for COc1ccc(OC)c(-n2c(C)cc(/C=C3\C(=N)N4N=C(CC(=O)N5CCOCC5)SC4=NC3=O)c2C)c1 ?
Pf growth 48h: inconclusive; Pf growth 96h: 11.7µM*; Shiga toxin inh: -0.7; CHX counter: 0.7

Results for COc1cccc(Nc2n[nH]c(=S)s2)c1 ?
Pf growth 48h: 50.9%; Pf growth 96h: -0.4%; Shiga toxin inh: -10.7; CHX counter: -7.4

What do the screens show for `CC(C)(CNC(=O)CO/N=C1/C=C2CCC3C(C(O)C[C@@]4(C)C3CC[C@]4(O)C(=O)CO)[C@@]2(C)CC1)C(O)C(=O)O` (stereo not given in full)?
Pf growth 48h: inconclusive; Pf growth 96h: inconclusive; Shiga toxin inh: 3.6; CHX counter: -2.6

How did CCOC(=O)C1=C(C)N(CCCC(=O)O)C(=O)NC1c1ccc([N+](=O)[O-])cc1 (stereo not given) do in these assays?
Pf growth 48h: -16.4%; Pf growth 96h: inconclusive; Shiga toxin inh: -9.6; CHX counter: -1.4

How did O=c1cc(-c2cccc([N+](=O)[O-])c2)[nH][nH]1 do in these assays?
Pf growth 48h: -19.9%; Pf growth 96h: -12.3%; Shiga toxin inh: 8.8; CHX counter: -4.1

How did Cn1c2ccccc2c2cc([N+](=O)[O-])ccc21 do in these assays?
Pf growth 48h: 19.8%; Pf growth 96h: 12.4%; Shiga toxin inh: 26.3; CHX counter: -2.3

Results for Cc1ccc(C(=O)NC(=S)NNC(=O)c2ccccc2O)cc1 ?
Pf growth 96h: -6.3%; Shiga toxin inh: 54.1*; CHX counter: 19.4*

What do the screens show for `COc1cc(/C=N/Nc2nc(C)cc(=O)[nH]2)cc(OC)c1O`?
Pf growth 48h: 5.1%; Pf growth 96h: -14.4%; Shiga toxin inh: -2.8; CHX counter: -3.0

How did O=C(NC1CCS(=O)(=O)C1)c1cccs1 (stereo not given) do in these assays?
Pf growth 48h: 16.2%; Pf growth 96h: 238.4%; Shiga toxin inh: 19.9; CHX counter: -3.3

What do the screens show for `CC(C)OCC1CC(CC(=O)Nc2ccc([N+](=O)[O-])cc2)C(=O)O1` (stereo not given)?
Pf growth 48h: 48.9%; Pf growth 96h: 19.6%; Shiga toxin inh: 5.5; CHX counter: -3.4

How did CCNc1ccc(C(=O)OCC(=O)Nc2cc(C)on2)cc1[N+](=O)[O-] do in these assays?
Pf growth 48h: 3.5%; Pf growth 96h: -28.0%

How did Cc1ccc(Nc2nc(N)c([N+](=O)[O-])c(N3CCOCC3)n2)cc1 do in these assays?
Pf growth 48h: -18.4%; Pf growth 96h: inconclusive; Shiga toxin inh: 1.4; CHX counter: 12.5

How did CCn1c(SCC(=O)Nc2nncs2)nnc1-c1ccco1 do in these assays?
Pf growth 48h: -14.6%; Pf growth 96h: 8.0%; Shiga toxin inh: -0.9; CHX counter: -3.5

How did COc1ccc(C(CNC(=O)c2ccc(NS(=O)(=O)c3cccc([N+](=O)[O-])c3)cc2)N2CCOCC2)cc1 (stereo not given) do in these assays?
Pf growth 48h: inconclusive; Pf growth 96h: inconclusive; Shiga toxin inh: 13.8; CHX counter: -2.3

Results for COc1cc2nc(SCc3ccc(Cl)cc3Cl)n(Cc3cccs3)c(=N)c2cc1OC ?
Pf growth 48h: inconclusive; Pf growth 96h: 13.1µM*; Shiga toxin inh: -13.8; CHX counter: -2.0

What do the screens show for `COc1cc(NC(=O)NCC2CCN(Cc3ccccc3C)CC2)cc(OC)c1OC`?
Pf growth 48h: -2.2%; Pf growth 96h: 37.8%; Shiga toxin inh: -3.6; CHX counter: -0.9

Results for CN1CCN(Cc2ccc3ccccc3c2)CC1 ?
Pf growth 48h: inconclusive; Pf growth 96h: 11.7µM*; Shiga toxin inh: 8.9; CHX counter: -1.7

How did Cc1ccc(C2/C(=C(\O)c3ccc4c(c3)OCCO4)C(=O)C(=O)N2CC2CCCO2)cc1 (stereo not given) do in these assays?
Pf growth 48h: 7.2%; Pf growth 96h: inconclusive; Shiga toxin inh: -7.7; CHX counter: 4.8

What do the screens show for `CCCn1c(NCc2ccc3c(c2)OCO3)nc2ccccc21`?
Pf growth 48h: -27.5%; Pf growth 96h: inconclusive; Shiga toxin inh: 33.7; CHX counter: 20.5*

What do the screens show for `C=CCN=c1scc(-c2ccccc2)n1/N=C/c1ccccn1`?
Pf growth 48h: -23.8%; Pf growth 96h: inconclusive; Shiga toxin inh: active; CHX counter: 19.6*

Results for Cc1cccc(C(=O)n2cnnc2N)c1 ?
Pf growth 48h: 10.4µM*; Pf growth 96h: -48.9%; Shiga toxin inh: -11.3; CHX counter: 7.2

Results for Cc1ccccc1NC(=O)Cc1nc(-c2ccc3ccccc3c2)cs1 ?
Pf growth 48h: 1.1%; Pf growth 96h: -19.3%; Shiga toxin inh: 7.3; CHX counter: 5.7

Results for Cc1nnc(NC(=O)c2ccc3c(c2)OCO3)s1 ?
Pf growth 48h: 197.5%; Pf growth 96h: -1.4%; Shiga toxin inh: 55.6*; CHX counter: 39.3*

Results for CCCOc1ccc(-c2nc3c(c(=O)[nH]c(=O)n3Cc3ccccc3)n2CCO)cc1OCC ?
Pf growth 48h: inconclusive; Pf growth 96h: inconclusive; Shiga toxin inh: -17.3; CHX counter: -5.5

Results for CC(=O)c1ccc(-n2ccnc2)cc1 ?
Pf growth 48h: 13.8%; Pf growth 96h: inconclusive; Shiga toxin inh: 16.7; CHX counter: 8.5

Results for CCC(C(=O)Nc1ccc2[nH]ncc2c1)c1ccccc1 (stereo not given) ?
Pf growth 48h: inconclusive; Pf growth 96h: -34.4%; Shiga toxin inh: 14.4; CHX counter: 1.8

Results for Cc1ccc(Oc2ccc(OCC(=O)NC(CC(C)C)C(=O)O)cc2)cc1 (stereo not given) ?
Pf growth 48h: -15.8%; Pf growth 96h: 24.6%; Shiga toxin inh: -5.4; CHX counter: 0.7

Results for CC1CCCCC1NC(=O)c1cncc(Br)c1 (stereo not given) ?
Pf growth 96h: -14.2%; Shiga toxin inh: -4.8; CHX counter: 1.6

Results for CCOC(=O)c1c(NC(=O)CN2CCCCC2)sc2c1CCN(C(=O)OCC)C2 ?
Pf growth 48h: 10.4µM*; Pf growth 96h: 5.22µM*; Shiga toxin inh: -14.0; CHX counter: 13.7

What do the screens show for `CCOC(=O)C1=C(C)NC(C)=C(C(=O)OCC)C1C(=O)OCC(=O)N(CC)C1CCS(=O)(=O)C1` (stereo not given)?
Pf growth 48h: -8.3%; Pf growth 96h: 3.6%; Shiga toxin inh: 3.3; CHX counter: -1.4

Results for CCOC(=O)COn1c(=O)c(-c2cccs2)[n+]([O-])c2ccccc21 ?
Pf growth 48h: 42.3%; Pf growth 96h: inconclusive; Shiga toxin inh: 30.4; CHX counter: 33.0*

Results for CCC1(C)Cc2c(sc3nc(SC)[nH]c(=S)c23)CO1 (stereo not given) ?
Pf growth 96h: 19.7%; Shiga toxin inh: -5.1; CHX counter: -2.3

What do the screens show for `COc1ccc(-c2nnc(SCC(=O)N3CCCC3)o2)c(OC)c1`?
Pf growth 48h: 36.5%; Pf growth 96h: 10.5%; Shiga toxin inh: 46.4*; CHX counter: 18.0

Results for C/C(CC(=O)Nc1ccc(C)c(Cl)c1)=N\NC(=O)c1ccco1 ?
Pf growth 48h: 14.4%; Pf growth 96h: 14.8%; Shiga toxin inh: 93.9*; CHX counter: 44.9*

Results for Cc1cc(-n2cnnn2)cc(C)c1S(=O)(=O)N(C)c1ccccc1 ?
Pf growth 48h: inconclusive; Pf growth 96h: -22.2%; Shiga toxin inh: -3.4; CHX counter: 10.7

How did O=C(NCCc1ccc(F)cc1)Nc1ccc([N+](=O)[O-])cc1 do in these assays?
Pf growth 48h: inconclusive; Pf growth 96h: -5.5%; Shiga toxin inh: 54.1; CHX counter: 21.3*

What do the screens show for `O=C(NC1CC1)C1=C[C@H](C2CCCCC2)C[C@H](OCc2ccc(CO)cc2)O1`?
Pf growth 48h: 15.4%; Pf growth 96h: -13.4%; Shiga toxin inh: 35.3*; CHX counter: 12.7*
